Hits are enriched below; roughly 7% of the tested compounds scored in any of these assays.
BAZ2B inh: qHTS Assay for Inhibitors of BAZ2B; Bromodomain adjacent to zinc finger domain protein 2B (Homo sapiens), Q9UIF8; Potency, µM (highest dose often 114 µM), for the others: at the highest dose activity change, negative = inhibition, hits mostly inhibitors; 360,000 compounds, 4.4% hits; AlphaScreen BAZ2B-H3K14Ac peptide displacement; further: potency means the concentration at half of the fitted maximal effect; on the % scale 0 is the no-effect control and ±100 the full control effect; nearly all actives have a fitted effect of over 60% in size
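AlphaScreen luminescence quantifies BAZ2B engagement of H3K14Ac peptide; the protein and biotinylated peptide are both at 50 nM final, buffer PBS pH 7.4 with 0.01% Tween-20, all steps at room temperature.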
GCN5L2 inh: qHTS Assay for Inhibitors of GCN5L2. Histone acetyltransferase KAT2A (Homo sapiens), Q92830. GCN5L2 HAT assay, ThioGlo1 CoA-SH fluorescence. Potency, µM (series often up to 58.9 µM), without a hit: at the top dose activity change, negative = inhibition, actives largely listed as inhibitors. 390,000 compounds, 0.21% hits; further: potency means the concentration at half of the fitted maximal effect; on the % scale 0 is the no-effect control and ±100 the full control effect
Target sequence (Q92830 whole entry, looked up): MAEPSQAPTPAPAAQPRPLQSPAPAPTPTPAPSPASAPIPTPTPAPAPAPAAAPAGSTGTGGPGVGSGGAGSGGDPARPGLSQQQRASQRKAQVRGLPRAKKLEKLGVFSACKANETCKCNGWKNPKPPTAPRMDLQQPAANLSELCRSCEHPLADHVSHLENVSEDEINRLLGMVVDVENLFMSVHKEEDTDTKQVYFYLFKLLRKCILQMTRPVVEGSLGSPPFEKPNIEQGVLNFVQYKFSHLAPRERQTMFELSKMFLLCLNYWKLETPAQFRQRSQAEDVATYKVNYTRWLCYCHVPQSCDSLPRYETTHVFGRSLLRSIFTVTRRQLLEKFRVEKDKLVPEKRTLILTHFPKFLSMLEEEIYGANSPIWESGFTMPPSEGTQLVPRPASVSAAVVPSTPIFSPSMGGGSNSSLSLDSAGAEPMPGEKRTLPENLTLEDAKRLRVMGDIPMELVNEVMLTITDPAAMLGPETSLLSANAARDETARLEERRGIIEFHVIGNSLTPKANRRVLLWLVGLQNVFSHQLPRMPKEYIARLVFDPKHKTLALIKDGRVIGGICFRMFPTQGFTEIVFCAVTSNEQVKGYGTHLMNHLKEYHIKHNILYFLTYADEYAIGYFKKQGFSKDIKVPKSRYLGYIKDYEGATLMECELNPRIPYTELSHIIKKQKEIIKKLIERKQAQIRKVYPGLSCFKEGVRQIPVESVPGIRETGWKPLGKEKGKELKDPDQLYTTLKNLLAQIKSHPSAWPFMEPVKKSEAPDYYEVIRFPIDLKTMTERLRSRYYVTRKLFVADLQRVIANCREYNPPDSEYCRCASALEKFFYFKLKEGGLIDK
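Titration-based screen in which CoA formation is detected via maleimide probe ThioGlo1 (50uM) turning fluorescent on thiol reaction; substrates H3(1-25) 75uM and acetyl-CoA 70uM, GCN5L2 20nM, 20 min incubation at room temperature.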
PI5P4K alpha inh: qHTS for Inhibitors of phosphatidylinositol 5-phosphate 4-kinase (PI5P4K) | Phosphatidylinositol 5-phosphate 4-kinase type-2 alpha (Homo sapiens), P48426 | PI5P4Kalpha enzyme, ADP-Glo luminescence, 60 min; active compounds read low | max response, % | 330,000 compounds, 1.2% hits; active means max response of -50% or lower; inconclusive means between -30% and -50%; inactive means -30% or higher; further: value at the top dose of about 77 µM; on the % scale 0 is the no-effect control and ±100 the full control effect
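Human PI5P4Kalpha with substrate in 0.038 M HEPES pH 7.4, 0.28 mM EGTA, 0.1% CHAPS, 5% DMSO; reaction started with 5 microM ATP (final), 60 min at room temperature. ADP formed read by ADP-Glo luminescence.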
JMJD2A Tudor inh: qHTS Assay for Inhibitors of JMJD2A-Tudor Domain; Potency, µM (highest dose often 114 µM), for the others: top-dose activity change, negative = inhibition, usual class: inhibitors; 390,000 compounds, 4.4% hits; AlphaScreen JMJD2A-Tudor / H3K4me3 peptide binding; Lysine-specific demethylase 4A (Homo sapiens), O75164; further: potency means the concentration at half of the fitted maximal effect; on the % scale 0 is the no-effect control and ±100 the full control effect; nearly all actives have a fitted effect of over 50% in size
PLK1 PBD block: qHTS for Inhibitors of PLK1-PDB (polo-like kinase 1 - polo-box domain): Primary Screen; Serine/threonine-protein kinase PLK1 (Homo sapiens), P53350; Plk1 PBD binding of FITC phosphopeptide, fluorescence polarization; Potency, µM, for inactives: max response, negative = inhibition, usual class: inhibitors; 360,000 compounds, 2.8% hits; further: potency means the concentration at half of the fitted maximal effect; series mostly up to about 57 µM; on the % scale 0 is the no-effect control and ±100 the full control effect; nearly all actives have a fitted effect of over 65% in size
HP1b chromo inh: HTS for Inhibitors of HP1-beta Chromodomain Interactions with Methylated Histone Tails. AlphaScreen HP1-beta / biotin-H3K9me3 peptide binding. Chromobox protein homolog 1 (Homo sapiens), P83916. Potency, µM (highest dose often 114 µM), for inactives: at the highest dose activity change, negative = inhibition, most hits filed as inhibitors. 390,000 compounds, 0.56% hits; further: potency means the concentration at half of the fitted maximal effect; nearly all actives have a fitted effect of over 70% in size
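AlphaScreen: HP1-beta (50 nM) preformed 30 min with biotin-H3(1-18)K9me3 peptide (50 nM) in PBS pH 7.4, 0.01% Tween-20. Compound added for 30 min at RT, then streptavidin donor/nickel chelate acceptor beads (10 ug/mL) for 30 min.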
The depositor's hits bear a star; [ ] = another dose, or the depositor's remark. Unless noted, the call rests on the fitted dose curve; in most records, active means well fitted curve in the direction sought with a large enough effect; inconclusive means small, poorly fitted or top-dose-only effect, or another doubt; inactive means no such curve, though single readings can be large; an effect the other way counts as inactive or inconclusive.

What do the screens show for `Cc1ccc(NC(=O)Cn2cc(S(=O)(=O)Cc3ccc(F)cc3)c3ccccc32)cc1Cl`?
BAZ2B inh: 50.1µM*; GCN5L2 inh: inconclusive; JMJD2A Tudor inh: 56.2µM*; HP1b chromo inh: -29.5%

How did CC1=CC(=O)C(C(C)=Nc2cccc(Cl)c2)C(=O)O1 (centres undefined) do in these assays?
PI5P4K alpha inh: 2.1; JMJD2A Tudor inh: 0.0%; PLK1 PBD block: -4.8%; HP1b chromo inh: 21.9%[57 µM]

Results for COc1cc(SSc2cc(OC)cc([N+](=O)[O-])c2N)c(N)c([N+](=O)[O-])c1 ?
BAZ2B inh: 8.91µM*; GCN5L2 inh: 15.8µM*; PI5P4K alpha inh: -93.5*; JMJD2A Tudor inh: 1.41µM*; PLK1 PBD block: 0.67µM*; HP1b chromo inh: inconclusive

Results for CC(NC(=O)COC(=O)CCC(=O)c1ccc(F)cc1)c1ccccc1 (centres undefined) ?
GCN5L2 inh: 0.1%; PI5P4K alpha inh: -1.7; JMJD2A Tudor inh: 1.0%; PLK1 PBD block: -12.4%; HP1b chromo inh: 32.4%

Results for Cc1ccc(-n2c(C)cc(C(=O)OCC(=O)N3CCOCC3)c2C)cc1 ?
GCN5L2 inh: 4.4%; PI5P4K alpha inh: -2.4; JMJD2A Tudor inh: -20.5%; PLK1 PBD block: 4.3%; HP1b chromo inh: inconclusive

What do the screens show for `CCOC(=O)c1ccc(S(=O)(=O)NNc2ccc(C(F)(F)F)cn2)cc1`?
GCN5L2 inh: -5.7%; PI5P4K alpha inh: 0.1; JMJD2A Tudor inh: -14.8%; PLK1 PBD block: 1.8%; HP1b chromo inh: 9.3%

How did COc1ccccc1N1CCN(C(=O)COc2cc(C)ccc2C)CC1 do in these assays?
BAZ2B inh: 0.6%; GCN5L2 inh: 1.0%; PI5P4K alpha inh: -9.9; JMJD2A Tudor inh: 20µM*; PLK1 PBD block: 21.2µM*; HP1b chromo inh: inconclusive

How did Cc1oc(-c2ccccc2)cc1C(=O)Nc1cccc(/C=C/C(=O)O)c1 do in these assays?
BAZ2B inh: 44.7µM*; GCN5L2 inh: -5.0%; PI5P4K alpha inh: -19.3; JMJD2A Tudor inh: inconclusive; PLK1 PBD block: 21.2µM*; HP1b chromo inh: inconclusive

How did COc1ccc(CCNC(=O)C2=C(C)C(=O)OC23CCCCC3)c(OC)c1OC do in these assays?
BAZ2B inh: -3.9%; GCN5L2 inh: 3.2%; JMJD2A Tudor inh: inconclusive; HP1b chromo inh: 11.4%

How did C#CCN(C[C@@H]1[C@@H](OC(=O)NC2CC2)[C@@H](OC(=O)NC2CC2)CN(C(=O)OC(C)C)N1C(=O)OC(C)C)S(=O)(=O)c1ccc(C)cc1 do in these assays?
PI5P4K alpha inh: 0.1; PLK1 PBD block: 21.2µM*

What do the screens show for `O=C1ON=C(c2ccccc2)/C1=C/c1ccco1`?
BAZ2B inh: 39.8µM*; GCN5L2 inh: -6.3%; PI5P4K alpha inh: -21.2; JMJD2A Tudor inh: -35.9%; PLK1 PBD block: 1.06µM*; HP1b chromo inh: 12.3%

What do the screens show for `CCCCCN(C(=O)CCC(=O)OCc1ccc(Cl)cc1Cl)c1c(N)n(CCCC)c(=O)[nH]c1=O`?
BAZ2B inh: -1.1%; GCN5L2 inh: 3.2%; PI5P4K alpha inh: -5.1; JMJD2A Tudor inh: -4.5%; PLK1 PBD block: 2.8%; HP1b chromo inh: 46.1%

Results for O=C(CSC1=NNC(c2ccccn2)S1)Nc1ccc(C(F)(F)F)cc1 (centres undefined) ?
BAZ2B inh: 56.2µM*; GCN5L2 inh: -19.1%; PI5P4K alpha inh: 4.9; JMJD2A Tudor inh: 39.8µM*; PLK1 PBD block: -6.0%; HP1b chromo inh: 14.7%

What do the screens show for `CCc1ccc(OCC(=O)Nc2ncn[nH]2)c(Br)c1`?
BAZ2B inh: 89.1µM*; GCN5L2 inh: -3.8%; JMJD2A Tudor inh: -6.0%; HP1b chromo inh: 47.3%

Results for COc1ccccc1NS(=O)(=O)c1cc(NC(=O)c2ccccc2F)ccc1N1CCOCC1 ?
BAZ2B inh: -12.0%; GCN5L2 inh: -4.3%; PI5P4K alpha inh: 6.9; JMJD2A Tudor inh: -26.0%; PLK1 PBD block: 26.7µM*; HP1b chromo inh: -14.1%

What do the screens show for `CC(=O)Nc1ccc(S(=O)(=O)N2CCN(c3ccc(C)c(C)c3)CC2)cc1`?
BAZ2B inh: -21.7%; GCN5L2 inh: -8.8%; JMJD2A Tudor inh: -17.9%; HP1b chromo inh: 20.5%

What do the screens show for `NS(=O)(=O)c1cccc(C(=O)NC2CCSc3ccccc32)c1` (centres undefined)?
BAZ2B inh: -1.0%; GCN5L2 inh: 0.8%; PI5P4K alpha inh: -3.5; JMJD2A Tudor inh: -5.7%; PLK1 PBD block: -0.7%; HP1b chromo inh: 23.8%

Results for Cc1ccc(OCC(=O)Nc2nonc2-c2ccc(Br)cc2)cc1C ?
BAZ2B inh: -0.6%; GCN5L2 inh: -2.2%; JMJD2A Tudor inh: -9.9%; HP1b chromo inh: 25.6%

How did CC(SCc1ccccc1)C(=O)Nc1ccccc1 (centres undefined) do in these assays?
BAZ2B inh: 2.3%; GCN5L2 inh: -6.7%; PI5P4K alpha inh: -0.5; JMJD2A Tudor inh: 6.0%; PLK1 PBD block: -1.1%; HP1b chromo inh: 42.1%

How did COC(=O)[C@]12CCCCC=C1N(CCC1=CCCCC1)C(=O)[C@H](CC(=O)N1CCN(C(=O)c3ccco3)CC1)C2 do in these assays?
PI5P4K alpha inh: 1.2; PLK1 PBD block: -1.0%

Results for O=c1c2ccccc2nc(SCc2nnc(-c3ccccc3Br)o2)n1-c1ccccc1 ?
BAZ2B inh: 2.5%; GCN5L2 inh: 3.1%; JMJD2A Tudor inh: -20.9%; PLK1 PBD block: -1.3%; HP1b chromo inh: 11.2%

Results for O=S(=O)(NCCNS(=O)(=O)c1cccs1)c1cccs1 ?
BAZ2B inh: -27.6%; GCN5L2 inh: -13.2%; PI5P4K alpha inh: 1.3; JMJD2A Tudor inh: -9.0%; PLK1 PBD block: -2.3%; HP1b chromo inh: 44.4%

What do the screens show for `O=C(NC1=NCCS1)c1ccccc1OCc1ccccc1Cl`?
BAZ2B inh: 15.2%; GCN5L2 inh: -9.3%; PI5P4K alpha inh: 4.6; JMJD2A Tudor inh: 6.8%; PLK1 PBD block: -12.3%; HP1b chromo inh: 56.1%

What do the screens show for `CCC(C(=O)NCCCc1ccccc1)n1nc(C)c2c(C)n(-c3ccccc3)nc2c1=O` (centres undefined)?
BAZ2B inh: -4.8%; GCN5L2 inh: -5.9%; PI5P4K alpha inh: 0.0; JMJD2A Tudor inh: -26.7%; PLK1 PBD block: -8.5%; HP1b chromo inh: 42.1%
